Laboratory results from PubChem BioAssay (NCATS).
Several values for one entry are separate records, joined by “and”; a condition that tells them apart may be missing. Identical values can stand only once. Results filed as inconclusive are left out. Where a structure was tested more than once in an assay, its records may differ in their call. Activity calls are given as the source filed them. Unless noted, the call rests on the fitted dose curve; in most records, active means well fitted curve in the direction sought with a large enough effect; inconclusive means small, poorly fitted or top-dose-only effect, or another doubt; inactive means no such curve, though single readings can be large; an effect the other way counts as inactive or inconclusive.

What was measured:
Tov-21-G = experiment: Primary qHTS to identify gynecologic anti-cancer compounds using libraries of approved drugs and bioactive compounds (AID 1345084); conditions: Gynecologic cancer cell panel viability, ATPlite luminescence, 48 h; series mostly up to 57.5 µM; further: nearly all actives have a fitted effect of over 55% in size; further: potency means the concentration at half of the fitted maximal effect
Summary of the method: (§1)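 Five-point cytotoxicity, 48 h drug exposure at 37 C, 5% CO2, on cells seeded 16 h beforehand. ATP content read by ATPlite luminescence.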

Tov112D = experiment: as above; conditions: Gynecologic cancer cell panel viability, ATPlite luminescence, 48 h; series mostly up to 57.5 µM
Summary of the method: as §1

[1] = Drug repurposing screens with cells derived from glioblastoma tumor samples (AID 1345199); conditions: GBM patient neurospheres viability, ATP luminescence, 48 h; further: nearly all actives have a fitted effect of over 40% in size; further: potency means the concentration at half of the fitted maximal effect; on activity, negative = cell killing: on the % scale 0 is the no-effect control and ±100 the full control effect
Summary of the method: (§2)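 Four patient lines of CD133+ GBM neurospheres were screened at several concentrations; hits were retested in those lines plus three slower-growing GBM lines, using 48-hour treatment and ATP-based viability.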

astro = experiment: as above; conditions: viability, ATP luminescence, 48 h; series mostly up to 45.9 µM
Summary of the method: as §2

[2] = qHTS assay for small molecule activators of the human pregnane X receptor (PXR) signaling pathway (AID 720659; call rule not given here; further: 0% is about no effect)
[3] = target: Nuclear receptor subfamily 1 group I member 2 (Rattus norvegicus) (UniProt Q9R1A7); experiment: qHTS assay for small molecule activators of the rat pregnane X receptor (rPXR) signaling pathway (AID 651751; call rule not given here; further: 0% is about no effect); conditions: rPXR reporter cells, luciferase (One-Glo), 24 h
Sequence of Nuclear receptor subfamily 1 group I member 2 (Rattus norvegicus) (Q9R1A7 whole entry, looked up): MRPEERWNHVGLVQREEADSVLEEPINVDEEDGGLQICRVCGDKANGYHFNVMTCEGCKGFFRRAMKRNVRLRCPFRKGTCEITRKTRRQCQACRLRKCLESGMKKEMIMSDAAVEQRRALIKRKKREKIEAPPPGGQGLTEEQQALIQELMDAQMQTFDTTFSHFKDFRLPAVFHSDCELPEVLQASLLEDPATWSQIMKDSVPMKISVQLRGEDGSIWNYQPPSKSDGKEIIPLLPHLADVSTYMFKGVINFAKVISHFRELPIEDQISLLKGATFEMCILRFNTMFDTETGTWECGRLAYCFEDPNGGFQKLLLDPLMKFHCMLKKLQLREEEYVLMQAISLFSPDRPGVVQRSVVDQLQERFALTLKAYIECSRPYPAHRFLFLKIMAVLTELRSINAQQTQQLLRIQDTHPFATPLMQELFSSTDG

[4] = qHTS assay to identify inhibitors of the type 1 interferon - major histocompatibility complex class I in skeletal muscle: Counter screen cell viability and HiBit confirmation (AID 1347412); conditions: iHSKM muscle cells + IFN-b, HiBiT or CellTiter-Glo, 24 h; for activity change, negative = inhibition: at 45.9 µM (top of the series); further: potency means the concentration at half of the fitted maximal effect; on activity change, negative = inhibition: on the % scale 0 is the no-effect control and ±100 the full control effect; on all read-outs here: nearly all actives have a fitted effect of over 60% in size
Summary of the method: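 Duplicate plates, pinned identically: one read for HiBiT-tagged endogenous HLA-B luminescence, the other for ATP-content viability via CellTiter Glo. Cells were genome-engineered human myoblasts given 4 ng/ml IFN-b; compounds 12-pt, 1:3 from 46 uM final; 24 hr exposure.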

[5] = at 20 µM (top of the series), tumour line C
[6] = at 45.9 µM (top of the series), tumour line B
[7] = at 45.9 µM (top of the series), tumour line D
[8] = at 46.1 µM (top of the series), tumour line C
[9] = at 46 µM (top of the series), tumour line A

C#CC1(O)CC[C@H]2[C@@H]3CCC4=CCCC[C@@H]4[C@H]3CC[C@@]21C (some centres not stated)
active: Potency ([1]; tumour line A) 11.2 µM
inactive: Potency (Tov-21-G) | Potency (Tov112D) | activity, negative = cell killing [1, 5] -10.1% | Potency (astro)

CN1[C@@H]2CC[C@H]1CC(OC(=O)C(CO)c1ccccc1)C2 (some centres not stated)
inactive: Potency (Tov-21-G) | Potency (Tov112D) | activity, negative = cell killing [1, 6] -12.1% and -3.29% | activity, negative = cell killing [1, 7] -9.67% and -14.2% | activity, negative = cell killing [1, 8] 4.75% and 11.7% | outcome [2]

Cc1cc(O)c2ccccc2c1O
inactive: Potency (Tov112D) | activity, negative = cell killing [1, 8] 5.51%
active: Potency ([1]; tumour line A) 35.5 µM

CC1(C)[C@@H](O)CC[C@]2(C)[C@H]3C(=O)C=C4[C@@H]5C[C@@](C)(C(=O)O)CC[C@]5(C)CC[C@@]4(C)[C@]3(C)CC[C@@H]12
inactive: Potency (Tov-21-G) | Potency (Tov112D) | activity, negative = cell killing [1, 6] -26.1% and -10.2% | activity, negative = cell killing [1, 7] 9.17% and -11.9% | activity, negative = cell killing [1, 8] -0.581% and -19.2% | Potency (astro)

Nc1nc2ccc([N+](=O)[O-])cc2s1
active: Potency ([1]; tumour line A) 39.8 µM
inactive: Potency (Tov-21-G) | Potency (Tov112D) | activity, negative = cell killing ([1]; at 91.6 µM (top of the series), tumour line B) -13.3% | activity, negative = cell killing ([1]; at 99.2 µM (top of the series), tumour line C) -20.5% | max response [3] -3.29% | outcome [2]

O=C(O)c1cc(O)c(O)c(O)c1
inactive: Potency (Tov-21-G) | Potency (Tov112D) | activity, negative = cell killing [1, 6] -10.4% | activity, negative = cell killing [1, 7] -20.6% | activity, negative = cell killing [1, 8] 20.7% | max response [3] -9.5% | outcome [2]

COC(=O)[C@H]1[C@H]2C[C@@H]3c4[nH]c5cc(OC)ccc5c4CCN3C[C@H]2C[C@@H](OC(=O)/C=C/c2cc(OC)c(OC)c(OC)c2)[C@@H]1OC
inactive: Potency (Tov-21-G) | Potency (Tov112D) | activity, negative = cell killing [1, 5] -5.29% | activity, negative = cell killing ([1]; at 21.2 µM (top of the series), tumour line D) -21.8% | Potency (astro)
active: Potency ([1]; tumour line A) 10 µM

CN(C)c1ccc(C(=C2C=CC(=[N+](C)C)C=C2)c2ccccc2)cc1
active: Potency (Tov112D) 2 µM | Potency ([4]; HiBiT) 1.98 µM | Potency ([4]; Viability) 3.94 µM
inactive: outcome [2]

O=C(/C=C/c1ccccc1)NCCO
inactive: Potency (Tov-21-G) | Potency (Tov112D) | activity, negative = cell killing [1, 6] -16.2% | activity, negative = cell killing [1, 7] -5.87% | activity, negative = cell killing [1, 8] -18.2% | Potency (astro)

COC(=O)C1=C(C)NC(C)=C(C(=O)OC)C1c1cccc(NC(=O)NCCCN2CCC(c3cccc(OC)c3)CC2)c1
inactive: Potency (Tov-21-G) | activity change, negative = inhibition ([4]; HiBiT) -3.18% | activity change, negative = inhibition ([4]; Viability) -19.5%

CCCCC1C(=O)N(c2ccccc2)N(c2ccc(O)cc2)C1=O (configuration not stated)
active: Potency (Tov112D) 22.4 µM | Potency ([1]; tumour line A) 7.94 µM
inactive: activity, negative = cell killing [1, 5] -14.9%

O=C(CCN1CCN(CCO)CC1)N1c2ccccc2Sc2ccc(C(F)(F)F)cc21
inactive: Potency (Tov-21-G) | Potency (Tov112D) | activity, negative = cell killing [1, 6] -17.6% | Potency (astro)
active: Potency ([1]; tumour line A) 11.2 µM

COc1cccc2c1C(=O)c1c(O)c3c(c(O)c1C2=O)C[C@@](O)(C(=O)CO)C[C@@H]3O[C@H]1C[C@H](N)[C@H](O[C@@H]2CCCCO2)[C@H](C)O1
active: Potency (Tov112D) 1.58 µM

COc1ccc(/C=C/C(=O)Nc2ccccc2C(=O)O)cc1OC
active: Potency (astro) 17.8 µM
inactive: Potency (Tov-21-G) | Potency (Tov112D)

CCOC(=O)C1=C(C)NC(C)=C(C(=O)OCC)C1c1c(F)c(F)c(F)c(F)c1F
inactive: activity change, negative = inhibition ([4]; HiBiT) -2.44% | activity change, negative = inhibition ([4]; Viability) 9.02%

N=c1ccn2c(n1)O[C@H]1[C@H](O)[C@@H](CO)O[C@H]12
inactive: activity, negative = cell killing [1, 7] -31.3% | activity, negative = cell killing [1, 8] -5.87%

C=CC(N)CCC(=O)O (configuration not stated)
inactive: activity, negative = cell killing [1, 6] -2.82% | activity, negative = cell killing [1, 7] -18.8% | activity, negative = cell killing [1, 9] -11.6% | activity, negative = cell killing [1, 8] -7.65% | Potency (astro)

O=C(O)/C=C/C(O)c1ccc(Cl)cc1 (configuration not stated)
inactive: activity, negative = cell killing [1, 6] 1.63% | activity, negative = cell killing [1, 7] 7.64% | activity, negative = cell killing [1, 9] -31.6% | activity, negative = cell killing [1, 8] 1.95% | Potency (astro)

CN1CCC[C@H]1c1cccnc1
inactive: max response [3] 4.53% and 0.248% | outcome [2]

C=C(Nc1ccc(OCC)cc1)Nc1ccc(OCC)cc1
inactive: activity, negative = cell killing [1, 7] -18.8% | activity, negative = cell killing [1, 8] -12.9% | Potency (astro)

C[S+](CC[C@H](N)C(=O)O)C[C@H]1O[C@@H](n2cnc3c(N)ncnc32)[C@H](O)[C@@H]1O (some centres not stated)
inactive: activity, negative = cell killing [1, 6] 4.03% and -13.3% | activity, negative = cell killing [1, 7] -4.97% and -8.65% | activity, negative = cell killing [1, 8] -29.2% and -23.1% | Potency (astro)
active: Potency ([1]; tumour line A) 7.08 µM

CO/N=C(\C(=O)N[C@@H]1C(=O)N2C(C(=O)O)=C(COC(C)=O)CS[C@H]12)c1csc(N)n1 (stereo in doubt)
inactive: activity, negative = cell killing [1, 6] -12.2% | activity, negative = cell killing [1, 7] 9.74% | activity, negative = cell killing [1, 9] -20.5% | activity, negative = cell killing [1, 8] -2.27%

CC(C)NCC(O)COc1cccc2ccccc12 (configuration not stated)
inactive: max response [3] 2% and 7.81%

CC1(C)C[C@@H]1C(=O)N/C(=C\CCCCSC[C@H](N)C(=O)O)C(=O)O
inactive: activity, negative = cell killing [1, 6] -13% and -12.1% | activity, negative = cell killing [1, 7] 1.02% and -4.66% | activity, negative = cell killing [1, 9] -10.2% and -10.8% | activity, negative = cell killing [1, 8] -10.6% and -17.9%

CC[C@H]1OC(=O)[C@H](C)C(=O)[C@H](C)[C@@H](O[C@@H]2O[C@H](C)C[C@H](N(C)C)[C@H]2O)[C@](C)(OC)C[C@@H](C)C(=O)[C@H](C)[C@H]2N(CCCCn3cnc(-c4cccnc4)c3)C(=O)O[C@]12C
inactive: activity, negative = cell killing [1, 6] -5.03% | activity, negative = cell killing [1, 7] 5.49% | activity, negative = cell killing [1, 9] -23.7% | activity, negative = cell killing [1, 8] 5.5%
